Reference: PubChem BioAssay AID1645853 (Buhrlage Lab, Dana-Farber Cancer Institute and Novartis …, 2021)
Screen size: about 47,000 compounds; about 2,000 (4.3%) were called active. The sample holds actives, similar compounds and a random draw of the others, so the mix is not that of the screen. Cut-off read from the data, not from the text of the source: active = inhibition above about 30%; inactive = the rest.

molecular target: Ubiquitin carboxyl-terminal hydrolase 8 (Homo sapiens) (UniProt P40818); assay: blocks human USP8 ubiquitin-rhodamine cleavage (AID 1645853); settings: purified USP8, Ub-rhodamine cleavage fluorescence, 30 min; at 20 µM; hits give high values
Sequence (P40818 whole entry, looked up): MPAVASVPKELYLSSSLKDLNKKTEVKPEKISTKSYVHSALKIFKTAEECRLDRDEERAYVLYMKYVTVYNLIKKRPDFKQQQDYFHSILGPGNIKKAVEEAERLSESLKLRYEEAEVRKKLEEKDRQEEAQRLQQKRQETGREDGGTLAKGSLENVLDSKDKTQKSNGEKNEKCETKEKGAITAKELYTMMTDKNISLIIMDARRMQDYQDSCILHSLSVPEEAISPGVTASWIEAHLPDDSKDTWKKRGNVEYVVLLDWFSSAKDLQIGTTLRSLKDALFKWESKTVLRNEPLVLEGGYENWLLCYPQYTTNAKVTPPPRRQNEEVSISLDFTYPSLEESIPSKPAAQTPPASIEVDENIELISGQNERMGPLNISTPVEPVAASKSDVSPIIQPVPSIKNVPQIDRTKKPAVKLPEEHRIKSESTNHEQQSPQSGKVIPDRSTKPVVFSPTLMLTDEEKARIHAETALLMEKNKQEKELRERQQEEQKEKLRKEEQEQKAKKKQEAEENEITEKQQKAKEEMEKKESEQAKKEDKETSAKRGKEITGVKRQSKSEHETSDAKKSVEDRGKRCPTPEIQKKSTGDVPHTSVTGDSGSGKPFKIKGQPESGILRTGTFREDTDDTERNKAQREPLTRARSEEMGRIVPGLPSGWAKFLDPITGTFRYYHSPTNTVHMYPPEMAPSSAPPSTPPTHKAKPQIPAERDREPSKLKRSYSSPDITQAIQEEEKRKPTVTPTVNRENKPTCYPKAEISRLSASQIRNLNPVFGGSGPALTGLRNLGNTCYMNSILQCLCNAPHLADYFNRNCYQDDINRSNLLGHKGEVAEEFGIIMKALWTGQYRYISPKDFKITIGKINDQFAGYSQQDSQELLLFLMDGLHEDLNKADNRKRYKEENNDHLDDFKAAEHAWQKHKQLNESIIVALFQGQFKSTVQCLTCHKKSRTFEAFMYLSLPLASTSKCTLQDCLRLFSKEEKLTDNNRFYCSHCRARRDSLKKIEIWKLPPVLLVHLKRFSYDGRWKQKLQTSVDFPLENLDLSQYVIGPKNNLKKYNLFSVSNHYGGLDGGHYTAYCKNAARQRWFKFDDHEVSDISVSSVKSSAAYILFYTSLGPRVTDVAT

inhibition, inactive:
CCN1CCN(c2ccc(NC(=O)C3CCCCC3)cn2)C1=O 1.18%
Cc1nc(-c2ccc(C)c(S(=O)(=O)NCC(=O)Nc3cccc(Cl)c3)c2)no1 7.8%
COc1cc2c(cc1OC)CN(C(=O)c1cc(=O)c3ccccc3o1)CC2 3.84%
CC(=O)c1ccc(NC(=O)Cn2c(=O)n(-c3ccccc3)c3ncccc32)cc1 10.4%
O=C(NCc1ccccc1)c1nc[nH]c1C(=O)NCc1cccc(C(F)(F)F)c1 -114%
Cc1cccc(NC(=O)c2csc(-c3cn(C)c4ncccc34)n2)c1 6.69%
Cn1c(=O)c(-c2ccc(C(=O)NCc3ccc(F)cc3F)cc2)nc2cccnc21 15.4%
Clc1ccccc1C1SCC2=Nc3ccccc3CN21 (stereo unspecified) -101%
COC(=O)c1cc2sc(Cl)cc2n1Cc1cc(=O)n2ccccc2n1 -9.48%
COc1ccc(-c2nc(-c3nnn(Cc4cccc(F)c4)c3C)no2)cc1 0.245%
CCC1=N[C@@]2(CC[C@@H]3CN(C(=O)Nc4ccc(CC)cc4)C[C@@H]32)C(=O)N1C -21.1%
O=C(CN1CCN(Cc2nc3ccccc3s2)CC1)N1CCc2ccccc21 -4.14%
O=C1CN(C(=O)CNc2ccccc2N2CCCC2=O)c2ccccc2N1 4.28%
CCOC(=O)c1cc(S(=O)(=O)Nc2ccc(OC)c(Cl)c2)cn1C 11.8%
CCn1c(-c2ccccc2)c(C(=O)COC(=O)C(NC(=O)c2ccccc2)C(C)C)c2ccccc21 (stereo unspecified) 13.1%
Cc1cc(F)ccc1NC(=O)Cc1n[nH]c(Cc2ccccc2)n1 2.95%
O=C(C1COc2ccccc2O1)N1CCN(c2nc(C(F)(F)F)nc3ccccc23)CC1 (stereo unspecified) 11.8%
COc1ccc(CC(=O)Nc2ccc3c(c2)CCC3)cc1S(=O)(=O)N1CCOCC1 0.366%
N#Cc1ccc(-c2nc(CS(=O)(=O)c3ccc(Cl)cc3)no2)cc1 -6.87%
Cc1cc(C)nc(-n2nc(C)c(C#N)c2NC(=O)c2cccc(Cl)c2)n1 2.08%
Cc1cccc(NC(=O)Cn2c(C)ccc(NC(=O)Nc3cccc(C)c3)c2=O)c1 26.5%
COc1ccc(C2CC(=O)c3cnc(NCc4ccco4)nc3C2)c(OC)c1 (stereo unspecified) -0.335%
Cc1ccc(NC(=O)Cn2cccc(S(=O)(=O)N3CCCCCC3)c2=O)c(C)c1 -3.12%
O=C(NCCc1cccnc1)c1ccn(-c2ccc3ccccn23)n1 -25.8%
COc1ccc(-c2c(C)noc2C)cc1S(=O)(=O)NC1CCCC1 -9.12%
O=C(NCCc1ccccc1)c1ccc2c(=O)nc3c(-c4ccccc4F)n[nH]n3c2c1 2.58%
CN1[C@@H](CCC(=O)NCc2ccc(F)cc2)CNC(=O)[C@@H]2[C@H]1CCN2CC1CC1 -6.51%
COc1cccc(C2C(C(=O)Nc3ccccc3C)=C(C)Nc3ncnn32)c1OCc1ccccc1 (stereo unspecified) -22.6%
CN1CCCN(C(=O)c2cc(-c3ccn(C)n3)n3ccccc23)CC1 -22.2%
COCCn1c(=O)[nH]c2cc(C(=O)NCc3ccc(Cl)cc3)ccc2c1=O -1.21%
Cc1noc(C2(NC(=O)Cc3ccccc3C)CCCCC2)n1 -1.15%
CN1CCN(c2ncc(NC(=O)c3ccccn3)cn2)CC1 -1.52%
O=C(Nc1ccc(-c2nc3cnccc3o2)c(O)c1)c1ccc(-c2ccccc2)cc1 -4.15%
O=S(=O)(c1ccccc1)n1nc(-c2cccnc2)nc1NCc1ccc(Cl)cc1 3.57%
CCOc1ccccc1NC(=O)COc1cccc2c1OC(C)(C)C2 8.84%
Cc1cc(F)ccc1NC(=O)c1cc(C2CC2)n2nccc2n1 -4.45%
Nc1cc(C2CCN(C(=O)Cc3ccc(F)cc3)CC2)no1 1.13%
COc1ccc(CCNC(=O)CCCn2c(=O)c3ccccc3n(CC(=O)OCc3ccccc3)c2=O)cc1OC 1.77%
CC(C)(C)NC(=O)CSc1nc2[nH]c(=O)cc(O)c2s1 -9.23%
CCOc1cc(S(=O)(=O)Nc2ccc3cn[nH]c3c2)ccc1Cl 22.3%
CCCCCn1c(=O)c2sccc2n2c(CCC(=O)NC3CC3)nnc12 5.66%
Cc1ccccc1-c1nc(-c2cccc(OCC(=O)N3CCOCC3)c2)no1 7.89%
Cc1nc(C2CCN(C(=O)Cc3ccc(F)cc3)CC2)ncc1C(N)=O 0.65%
Cc1ccc(NC(=O)CCn2cnc3c2c(=O)n(C)c(=O)n3C)cc1 -3.63%
O=c1c(S(=O)(=O)N2CCCC2)cccn1Cc1cc(=O)n2ccccc2n1 -4.28%

inhibition, active:
Cn1cccc1/C(C#N)=C\c1ccc2c(c1)OCO2 76.2%
c1coc(CNc2nc(Nc3cccc4ccccc34)nc3ccccc23)c1 35.8%
CNC(=O)N1C[C@H]2C[C@H](C(=O)Nc3ccc4c(c3)OCO4)[C@@H](C1)O2 37%
Cc1ccccc1-c1nc(-c2cn(CC(=O)Nc3ccccc3)cn2)no1 64.4%
N#Cc1ccc(NC(=O)Nc2cccn(Cc3ccccc3F)c2=O)cc1 96.4%
O=C(Cc1c(Cl)cccc1Cl)NCc1cccc(C(F)(F)F)c1 49.9%
CCCCN(C)c1ccc2nnc(CCc3nc(-c4cc(OC)cc(OC)c4)no3)n2n1 84.8%
Cc1ccccc1NC(=O)Cc1csc2nc(-c3ccc(F)cc3)cn12 85.8%
Cc1ccc(NCc2cc3c(C)nn(-c4ccccc4)c3[nH]c2=O)cc1C 76.5%
COc1cccc(CN2C(=O)c3ccccc3C2C(=O)NCc2ccccc2OC)c1 (stereo unspecified) 34.7%
COc1ccc(CC2c3cc(OC)c(OC)cc3CCN2C(=O)c2ccc(C)c(Cl)c2)cc1OC (stereo unspecified) 36.3%
